Each structure is given as a SMILES string. Unmarked numbers belong to inactive results. Calls of active or inactive are those of the source. Rule as the data show it: active = log2 fold change growth below about -1.8; inactive = the rest.

The nature of the test: C. elegans growth inhibition, whole organism, log2 fold change (AID 1259336).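 Also: growth scored by imaging after five days at 20 °C.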 The note with it: anthelmintic screen, active compounds read low.
As for `CC1COC(Cn2cncn2)(c2ccc(Oc3ccc(Cl)cc3)cc2Cl)O1` (centres undefined), the log2 fold change growth was -0.72.
Next, `CO/N=C(/C(=O)OC)c1ccccc1CO/N=C(/C)c1cccc(C(F)(F)F)c1`: -0.187; `CO/C=C(\C(=O)OC)c1ccccc1Oc1cc(Oc2ccccc2C#N)ncn1`: -0.352.
Take `Cc1cc(C2=NO[C@](c3cc(Cl)c(F)c(Cl)c3)(C(F)(F)F)C2)ccc1C(=O)NCc1ccc2c(c1)C(C)(C)OB2O`: the log2 fold change growth is -0.268.
As to `CC(C)(C)C(O)C(Oc1ccc(-c2ccccc2)cc1)n1cncn1` (centres undefined), the log2 fold change growth was -0.263.
On to `O=C1O[C@@H](CO)CN1c1cc(F)c(C2=CCN(Cc3ccccc3)CC2)c(F)c1`, for which the log2 fold change growth is 0.141.
On to `O=C1O[C@@H](COc2ccon2)CN1c1cc(F)c(C2=CCN(Cc3ccccc3)CC2)c(F)c1`, for which the log2 fold change growth was 0.114.
Turning to `CC1(C)OB(O)c2ccc(C3=NO[C@](c4cc(Cl)c(F)c(Cl)c4)(C(F)(F)F)C3)cc21`, the log2 fold change growth is -2.88.
As for `CO[C@@H]1CN(c2ccc(C#CC3(O)CN4CCC3CC4)c(Cc3ccccc3)n2)C[C@H]1O` (some centres undefined), the log2 fold change growth is -0.086.
Take `Cc1nn(Cc2ccccc2)c(Cl)c1C(=O)NC1CCCCCC1`: the log2 fold change growth was 0.0333.
Take `CCc1nn(C)c(C(=O)NCc2ccc(Oc3ccc(C)cc3)cc2)c1Cl`: the log2 fold change growth is -10.9 (active).
As for `Cc1cccc(C(=O)Nc2ccnc(N(C)C3CCN(CC(C)C)CC3)c2)c1`, the log2 fold change growth was 0.418.
Next, `Nc1c2c(nc3sc4c(c13)CCCC4)CCCC2`: -0.177; `Cc1nn(C)c(C)c1NS(=O)(=O)c1c(Cl)cc(-c2ccnc(N3CCNCC3)c2)cc1Cl`: -0.0922.

These data come from PubChem BioAssay AID1259336 (Sattelle Laboratory, UCL Respiratory, Division of Medicine, …, 2017).
